Assay [1] can be described thus: NCI Yeast Anticancer Drug Screen. Data for the rad50 strain (AID 155).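 Note: 0% = growth of vehicle-only cultures of the same strain.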 Particulars: S. cerevisiae rad50 strain growth inhibition, active compounds read high. The essentials:
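Inhibition values express reduced yeast growth in compound-treated cultures relative to vehicle-treated controls.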

Assay [2] in a line: NCI Yeast Anticancer Drug Screen. Data for the mec2-1 strain (AID 157). The conditions noted are these: S. cerevisiae mec2-1 strain, active compounds read high. The essentials: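 Yeast mec2-1 mutant treated with compound. Readout: growth inhibition vs vehicle controls.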
A short description of assay [3]: NCI Yeast Anticancer Drug Screen. Data for the sgs1 mgt1 strain (AID 161).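 Note: 0% = growth of cultures given vehicle only.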 The conditions noted are these: S. cerevisiae sgs1 mgt1 strain, active compounds read high. The essentials:
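Test agents were incubated with a DNA-repair-mutant yeast strain. Growth was then read and compared against vehicle-treated controls.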

Assay [4] in a line: NCI Yeast Anticancer Drug Screen. Data for the cln2 rad14 strain (AID 165).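 Note: 0% = growth equal to vehicle treated cultures.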 Particulars: S. cerevisiae cln2 rad14 strain, active compounds read high. The essentials:
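cln2 rad14 yeast strain; compound exposure; growth inhibition read vs vehicle controls.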

A short description of assay [5]: NCI Yeast Anticancer Drug Screen. Data for the bub3 strain (AID 167). The conditions noted are these: S. cerevisiae bub3 mutant strain, active compounds read high. The essentials: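 Steps: expose the mutant yeast strain to compound; grow alongside vehicle-treated cultures; measure growth; express inhibition against the vehicle cultures.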
Assay [6] in a line: NCI Yeast Anticancer Drug Screen. Data for the mlh1 rad18 strain (AID 175). The conditions noted are these: S. cerevisiae mlh1 rad18 strain growth inhibition, active compounds read high. The method in brief:
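Yeast w/ defined DNA-repair lesions; compound exposure; growth vs vehicle controls → % inhibition.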

Setting [7] is: at 5.0 µM (retest, dose inferred, filed as 0.5).
[8] abbreviates: at 50.0 µM (retest, dose inferred, filed as 5.0).

This is part of a sample that, as a whole, favours compounds with a hit. Of some 79,000 tested, about 15% had one in any assay. Values without a mark were called inactive. The source made the active and inactive calls. Cut-off read from the data, not from the text of the source: active = growth inhibition above about 70%; inactive = the rest.

In the case of `CCCC[NH-].CCCC[NH-].[I][Pt+2][I]`, the growth inhibition was 30% in assay [1] (setting [7]); 67% in assay [1] (setting [8]); 29.2% in assay [1] (at 50.0 µM); 22% in assay [2] (setting [7]); 49% in assay [2] (setting [8]); 15% in assay [2] (at 50.0 µM). The growth inhibition in assay [3] (setting [7]) is 48%; in assay [3] (setting [8]), 70% (active); in assay [3] (at 50.0 µM), 60.6%; in assay [4] (setting [7]), 53%; in assay [4] (setting [8]), 57%; in assay [4] (at 50.0 µM) it was 15.2%.
As to `O=C(c1ccccc1)C(c1ccccc1)C1(O)C(=O)Nc2c(Cl)cc(Cl)cc21` (stereo not given), the growth inhibition was 13% in assay [1] (setting [7]); 13% in assay [1] (setting [8]); 92.8% (active) in assay [1] (at 50.0 µM); -6% in assay [2] (setting [7]); -6% in assay [2] (setting [8]); 93.3% (active) in assay [2] (at 50.0 µM). For the same compound, the growth inhibition in assay [3] (setting [7]) was -18%; in assay [3] (setting [8]), -18%; in assay [3] (at 50.0 µM) it was 92% (active); in assay [4] (setting [7]) it was -6%; in assay [4] (setting [8]) it was -6%; in assay [4] (at 50.0 µM), 87% (active). Also, the growth inhibition is -5% in assay [5] (setting [7]); -5% in assay [5] (setting [8]); 93.2% (active) in assay [5] (at 50.0 µM); 0% in assay [6] (setting [7]); 0% in assay [6] (setting [8]); 92.2% (active) in assay [6] (at 50.0 µM).
Turning to `O=C(O)c1ccc(NCc2c(O)ccc3ccccc23)cc1`, the growth inhibition was 5% in assay [1] (setting [7]); 26% in assay [1] (setting [8]); 4% in assay [1] (at 50.0 µM); 9% in assay [2] (setting [7]); 29% in assay [2] (setting [8]); 17.4% in assay [2] (at 50.0 µM). Besides, the growth inhibition in assay [3] (setting [7]) was 11%; in assay [3] (setting [8]), 15%; in assay [3] (at 50.0 µM), 45.2%; in assay [4] (setting [7]), -3%; in assay [4] (setting [8]), 15%; in assay [4] (at 50.0 µM) it was -13.9%. Besides, the growth inhibition in assay [5] (setting [7]) is 4%; in assay [5] (setting [8]), 28%; in assay [5] (at 50.0 µM), 48.1%.
Regarding `O=P1(O)c2ccccc2CS(=O)(=O)Cc2ccccc21`, the growth inhibition in assay [1] (setting [7]) was 34%; in assay [1] (setting [8]), 31%; in assay [1] (at 50.0 µM) it was 21.4%; in assay [2] (setting [7]) it was 21%; in assay [2] (setting [8]) it was 24%; in assay [2] (at 50.0 µM) it was -11.1%. For the same compound, the growth inhibition in assay [3] (setting [7]) was 26%; in assay [3] (setting [8]), 53%; in assay [3] (at 50.0 µM), -24.2%; in assay [4] (setting [7]), 16%; in assay [4] (setting [8]), 29%; in assay [4] (at 50.0 µM), -13.2%. Moreover, the growth inhibition in assay [5] (setting [7]) is 16%; in assay [5] (setting [8]), 46%; in assay [5] (at 50.0 µM) it was -19.8%; in assay [6] (setting [7]), 35%; in assay [6] (setting [8]) it was 43%; in assay [6] (at 50.0 µM), -42.8%.
Regarding `COc1ccc(CCN2C(=O)C(=O)N(C3CCCCC3)C2=O)cc1OC`, the growth inhibition is -1% in assay [1] (setting [7]); 2% in assay [1] (setting [8]); 75.4% (active) in assay [1] (at 50.0 µM); -1% in assay [2] (setting [7]); 0% in assay [2] (setting [8]); 11.9% in assay [2] (at 50.0 µM). The growth inhibition was -3% in assay [3] (setting [7]); -3% in assay [3] (setting [8]); 26.9% in assay [3] (at 50.0 µM); -2% in assay [4] (setting [7]); 0% in assay [4] (setting [8]); 12.8% in assay [4] (at 50.0 µM). For the same compound, the growth inhibition is -2% in assay [5] (setting [7]); -5% in assay [5] (setting [8]); 34.1% in assay [5] (at 50.0 µM); -6% in assay [6] (setting [7]); -8% in assay [6] (setting [8]); 38.4% in assay [6] (at 50.0 µM).
Consider `CCC[CH2][Sn]([CH2]CCC)([O]C(=O)c1cc(OC)c(OC)c(OC)c1)[O]C(=O)c1cc(OC)c(OC)c(OC)c1`, for which the growth inhibition in assay [1] (setting [7]) was 96% (active); in assay [1] (setting [8]) it was 96% (active); in assay [1] (at 50.0 µM), 71.9% (active); in assay [2] (setting [7]), 96% (active); in assay [2] (setting [8]), 96% (active); in assay [2] (at 50.0 µM) it was 84.7% (active). In addition, the growth inhibition in assay [3] (setting [7]) was 94% (active); in assay [3] (setting [8]), 94% (active); in assay [3] (at 50.0 µM), 74.8% (active); in assay [4] (setting [7]), 95% (active); in assay [4] (setting [8]), 95% (active); in assay [4] (at 50.0 µM), 80% (active). Further, the growth inhibition is 97% (active) in assay [5] (setting [7]); 97% (active) in assay [5] (setting [8]); 74.8% (active) in assay [5] (at 50.0 µM); 96% (active) in assay [6] (setting [7]); 96% (active) in assay [6] (setting [8]); 78.5% (active) in assay [6] (at 50.0 µM).
`CCCCOC(=O)c1n[nH]c(C)c1N=NN(C)C`: the growth inhibition in assay [1] (setting [7]) was 43%; in assay [1] (setting [8]), 99% (active); in assay [1] (at 50.0 µM), 99% (active); in assay [2] (setting [7]), 96% (active); in assay [2] (setting [8]), 99% (active); in assay [2] (at 50.0 µM) it was 99% (active). The growth inhibition was 95% (active) in assay [3] (setting [7]); 99% (active) in assay [3] (setting [8]); 99.2% (active) in assay [3] (at 50.0 µM); 95% (active) in assay [4] (setting [7]); 99% (active) in assay [4] (setting [8]); 99.4% (active) in assay [4] (at 50.0 µM). The growth inhibition is 84% (active) in assay [5] (setting [7]); 99% (active) in assay [5] (setting [8]); 99.2% (active) in assay [5] (at 50.0 µM); 80% (active) in assay [6] (setting [7]); 99% (active) in assay [6] (setting [8]); 99.2% (active) in assay [6] (at 50.0 µM).
On to `CC1=CC(c2c(O)cc(O)c(C(=O)CCc3ccccc3)c2O)C(C(C)C)CC1` (stereo not given), for which the growth inhibition in assay [1] (setting [7]) was 11%; in assay [1] (setting [8]), 88% (active); in assay [1] (at 50.0 µM), 70.8% (active); in assay [2] (setting [7]) it was 10%; in assay [2] (setting [8]) it was 85% (active); in assay [2] (at 50.0 µM), 83% (active). Also, the growth inhibition in assay [3] (setting [7]) is 1%; in assay [3] (setting [8]), 91% (active); in assay [3] (at 50.0 µM), 80% (active); in assay [4] (setting [7]) it was 3%; in assay [4] (setting [8]) it was 87% (active); in assay [4] (at 50.0 µM), 79.2% (active). In addition, the growth inhibition in assay [5] (setting [7]) was 21%; in assay [5] (setting [8]), 96% (active); in assay [5] (at 50.0 µM), 76% (active); in assay [6] (setting [7]) it was 8%; in assay [6] (setting [8]), 76% (active); in assay [6] (at 50.0 µM), 82.2% (active).
With `COc1ccc(C2(O)c3ccccc3C(=O)C2c2ccccn2)cc1` (stereo not given), the growth inhibition in assay [1] (setting [7]) is 99% (active); in assay [1] (setting [8]), 10%; in assay [1] (at 50.0 µM), 99% (active); in assay [2] (setting [7]), 98% (active); in assay [2] (setting [8]) it was -5%; in assay [2] (at 50.0 µM) it was 99% (active). The growth inhibition in assay [3] (setting [7]) was 98% (active); in assay [3] (setting [8]) it was -1%; in assay [3] (at 50.0 µM), 99.3% (active); in assay [4] (setting [7]) it was 97% (active); in assay [4] (setting [8]), -1%; in assay [4] (at 50.0 µM), 98.8% (active). The growth inhibition in assay [5] (setting [7]) is 99% (active); in assay [5] (setting [8]) it was 7%; in assay [5] (at 50.0 µM) it was 99.3% (active).
Turning to `CC(C)C(C)(C(=O)O)C(C)C`, the growth inhibition in assay [1] (setting [7]) is 0%; in assay [1] (setting [8]), 1%; in assay [1] (at 50.0 µM), 13.8%; in assay [2] (setting [7]) it was 3%; in assay [2] (setting [8]) it was 2%; in assay [2] (at 50.0 µM), 2.1%. In addition, the growth inhibition in assay [3] (setting [7]) was 2%; in assay [3] (setting [8]), 3%; in assay [3] (at 50.0 µM) it was 5.6%; in assay [4] (setting [7]), -3%; in assay [4] (setting [8]) it was 4%; in assay [4] (at 50.0 µM) it was 67%. Besides, the growth inhibition in assay [5] (setting [7]) was -1%; in assay [5] (setting [8]), 0%; in assay [5] (at 50.0 µM) it was -5.5%.
